Values joined by “and” are separate entries in the source; they are usually repeats but may differ in a detail not shown here. Equal values may be shown once. Results filed as inconclusive are left out. Active and inactive are the calls of the source. Unless noted, calls follow the shape of the dose curve; as a rule, active = well fitted curve in the direction sought with a large enough effect; inconclusive = small, poorly fitted or top-dose-only effect, or another doubt; inactive = no such curve, though single readings can be large; an effect the other way counts as inactive or inconclusive.
Legend:
[1] = Cellular Toxicity (caspase-3) H-4-II-E (AID 663);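 also: cells exposed to compound for 16 hr before readout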
Procedure, shortened: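 Caspase 3/7 activation measured by luminescent aminoluciferin substrate cleavage after 16 hr compound treatment of H-4-II-E cells in complete medium. Increase normalized between DMSO (basal) and 100 uM tamoxifen (100%); Hill-equation AC50 from concentration-response.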

[2] = Cellular Toxicity (caspase-3) Hek293 (AID 664);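 also: cells exposed to compound for 16 h at 37 °C before readout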
Procedure, shortened: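 qHTS, HEK293 (human embryonic kidney), 16 h cpd exposure in complete medium. Caspase-3/7 activation = luminescence increase; normalized to DMSO/100 uM tamoxifen; Hill-fit AC50.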

[3] = Cellular Toxicity (caspase-3) N2a (AID 665);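 also: compound exposure lasted 16 h at 37 °C before readout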
Procedure, shortened: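 Caspase-3/7 activation, measured as increased luminescence from aminoluciferin release, is quantified in mouse N2a cells exposed to compounds for 16 h. Values are normalized to DMSO and 10 uM staurosporine, with AC50 derived by Hill modelling.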

[4] = Cellular Toxicity (caspase-3) NIH 3T3 (AID 666)
Procedure, shortened: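 Cells were plated at 1000 per well and incubated 5 hr at 37°C, then compound was added for 16 hr. Caspase-Glo 3/7 reagent followed for 20 min at room temperature before luminescence was read.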

[5] = Cellular Toxicity (caspase-3) Renal Proximal Tubule (AID 667);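 also: cells exposed to compound for 16 hours at 37 °C before detection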
Procedure, shortened: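 Caspase-Glo 3/7 read-out, rat primary kidney proximal tubule cells. Compound exposure 16 h, 37 °C; detection after 1 h at RT. Activity scaled to DMSO and 10 uM staurosporine.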

[6] = target: Guanine nucleotide-binding protein G(i) subunit alpha-1 (Homo sapiens) (UniProt P63096); assay: qHTS Assay for Inhibitors of RGS12 GoLoco Motif Activity (Green Fluorophore) (AID 879);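 also: negative values mean loss of peptide binding seen as reduced polarization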
Procedure, shortened: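 A drop in FITC polarization marked displacement of the FITC-tagged RGS12 GoLoco peptide (10 nM) from Gαi1 (50 nM). Compounds were incubated 10 min at room temperature in Tris pH 7.5 buffer containing 150 mM NaCl, 0.1 mM GDP and 0.05% NP40; unlabeled peptide titration served as control.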

[7] = target: Cytochrome P450 2C9 (Homo sapiens) (UniProt P11712); assay: qHTS Assay for Inhibitors and Substrates of Cytochrome P450 2C9 (AID 883); also: nearly all actives have a fitted effect of over 60% in size
Procedure, shortened: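 Inhibition of CYP2C9 is scored as loss of luminescence, with 57uM sulphaphenazole defining 100% inhibition. Substrate Luciferin-H is used at 100uM, equal to its KM; enzyme at 10nM in 25mM KPO4, 60 min at 37C with NADPH regeneration.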

[8] = target: Cytochrome P450 3A4 (Homo sapiens) (UniProt P08684); assay: qHTS Assay for Inhibitors and Substrates of Cytochrome P450 3A4 (AID 884); also: series mostly up to about 57 µM; nearly all actives have a fitted effect of over 50% in size
Procedure, shortened: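 Luminescent readout of luciferin produced by CYP3A4 (20 nM) dealkylation of Luciferin-PPXE, 25 uM (its KM). NADPH-driven reaction ran 60 min at RT after 10 min compound preincubation; data scaled to 57 uM ketoconazole as 100% inhibition.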

[9] = target: Cytochrome P450 2D6 (Homo sapiens) (UniProt P10635); assay: qHTS Assay for Inhibitors and Substrates of Cytochrome P450 2D6 (AID 891); also: nearly all actives have a fitted effect of over 60% in size; also: potency is read from the fitted curve at half-maximal effect
Procedure, shortened: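 Luminescent read-out of luciferin formed by 5 nM human CYP2D6 demethylating 30 uM Luciferin-ME EGE (Km level) over 60 min at room temperature after NADPH regeneration addition. Data normalized to full inhibition by 1.43 uM quinidine.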

[10] = target: Cytochrome P450 2C19 (Homo sapiens) (UniProt P33261); assay: qHTS Assay for Inhibitors and Substrates of Cytochrome P450 2C19 (AID 899); also: nearly all actives have a fitted effect of over 60% in size
Procedure, shortened: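 5nM enzyme + 10uM Luciferin-H EGE (=KM), 50mM KPO4; cpd pin-transferred, 10 min 37C; NADPH regen, 60 min 37C; stopped w/ luciferin detection reagent, 20 min; luminescence. Normalized to 57uM ketoconazole (AC100).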

[11] = Confirmation and Secondary Assay for Modulators of Hemoglobin Beta Chain Splicing at IVS2 654 locus (AID 910);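 also: HeLa cells stably carrying EGFP split by mutant beta-globin IVS2-654 intron; per-well total GFP intensity by laser scanning cytometry after 2-day treatment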
Procedure, shortened: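 Readout: per-well total peak green fluorescence (488 nm ex, 500–520 nm em) from objects 5–250 µm, reflecting correct splicing of an EGFP-654 reporter. Compounds were applied for 2 days at 37 °C to overnight-plated HeLa EGFP-654 cells; controls were DMSO and 500 nM IVS2-654 PNA.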

[12] = qHTS Assay for Identification of Small Molecule Agonists for Thrombopoietin (TPO) Signaling Pathway (AID 917)
Procedure, shortened: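 Human TPO receptor–transfected Ba/F3 cells (murine, IL-3-dependent) in IL-3-deficient medium; compounds plus TPO at EC50, 26 pM final; 24 hrs, 37 C; GpIIb-luciferase luminescence after 10 min RT detection.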

[13] = Cell Viability - LYMP2-001 (AID 921);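 also: series mostly up to about 92 µM; cells exposed to compound for 24 h at 37 °C; nearly all actives have a fitted effect of over 70% in size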
Procedure, shortened: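 A lymphoblastoid cell line of human origin was treated with library compounds across a concentration series for 24 hours, and viable cell number was estimated from ATP-driven luciferase light output. Hill modeling gave AC50.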

[14] = Confirmation and Secondary Assay for Modulators of Hemoglobin Beta Chain Splicing at IVS2 705 locus (AID 930);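 also: HeLa cells stably expressing the EGFP-705 splicing reporter; GFP fluorescence per well restored by corrected splicing of the IVS2-705 intron in EGFP; series mostly up to about 46 µM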
Procedure, shortened: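 Assay measures total GFP intensity per well in HeLa EGFP-705 cells after 2 days with compound; mis-splicing normally truncates EGFP, so fluorescence indicates corrected splicing.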

[15] = target: Cytochrome P450 3A4 (Homo sapiens) (UniProt P08684); assay: qHTS Assay for Activators of Cytochrome P450 3A4 (AID 885); also: nearly all actives have a fitted effect of over 65% in size
Procedure, shortened: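 Human CYP3A4 dealkylates Luciferin-PPXE to luciferin, which luciferase detection converts to light. Substrate was at its KM (25uM), buffer 200mM KPO4, reaction 60 min at RT.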

[16] = qHTS Assay for Identification of Small Molecule Antagonists for NFkB Signaling Pathway (AID 895; active = well fitted inhibition curve with a large enough effect in the signal ratio, with a control signal flat, not every such curve was filed as active; the % refers to the signal ratio)
Procedure, shortened: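 Beta-lactamase reporter read-out (460 and 530 nm emission ratio, 405 nm excitation, 2 hrs substrate loading RT) after 5 hr stimulation with 10 pM TNF alpha in compound-treated NFkB-bla ME-180 cells in low-serum medium.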

[17] = qHTS Assay for Identification of Small Molecule Agonists for Hypoxia Response Element Signaling Pathway (AID 914; active = well fitted activation curve with a large enough effect in the signal ratio, with a control signal flat, not every such curve was filed as active; the % refers to the signal ratio; also: potency is read from the fitted curve at half-maximal effect); conditions: ME-180 (cervical carcinoma) HRE-bla reporter, beta-lactamase ratio, CoCl2, 17 h; activation: active compounds read high
Procedure, shortened: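 Compounds in a titration series were added to ME-180 reporter cells alongside an EC50 level of CoCl2. After 17 hours, beta-lactamase activity was read as the 460nm/530nm emission ratio of CCF4, giving AC50 values.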

[18] = target: Muscarinic acetylcholine receptor M1 (Rattus norvegicus) (UniProt P08482); assay: qHTS Assay for Antagonists of Acetylcholine Muscarinic M1 Receptor: Measurement of IP-One Response (AID 944); also: nearly all actives have a fitted effect of over 75% in size
Procedure, shortened: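 Antagonist mode with rat M1 receptor transfected into CHO cells. Compound is added first for 10 min, carbachol at its EC80 follows for 30 min, and lysis reagents then allow TR-FRET detection of accumulated IP1.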

Measured: Potency

Cytochrome P450 3A4 (Homo sapiens), sequence (P08684 whole entry, looked up): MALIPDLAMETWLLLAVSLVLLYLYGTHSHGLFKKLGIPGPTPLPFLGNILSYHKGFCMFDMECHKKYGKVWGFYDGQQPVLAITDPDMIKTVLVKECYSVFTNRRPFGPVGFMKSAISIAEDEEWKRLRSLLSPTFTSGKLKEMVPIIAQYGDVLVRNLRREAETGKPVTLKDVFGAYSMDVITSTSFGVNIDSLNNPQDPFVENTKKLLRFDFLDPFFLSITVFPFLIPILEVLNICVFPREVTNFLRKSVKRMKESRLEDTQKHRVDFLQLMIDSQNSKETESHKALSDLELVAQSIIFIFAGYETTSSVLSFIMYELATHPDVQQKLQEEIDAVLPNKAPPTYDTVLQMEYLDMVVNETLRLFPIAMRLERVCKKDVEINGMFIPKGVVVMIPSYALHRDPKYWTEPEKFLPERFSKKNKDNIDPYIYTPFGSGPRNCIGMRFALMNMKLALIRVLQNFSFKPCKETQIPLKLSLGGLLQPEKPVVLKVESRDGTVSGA
Cytochrome P450 2C19 (Homo sapiens), sequence (P33261 whole entry, looked up): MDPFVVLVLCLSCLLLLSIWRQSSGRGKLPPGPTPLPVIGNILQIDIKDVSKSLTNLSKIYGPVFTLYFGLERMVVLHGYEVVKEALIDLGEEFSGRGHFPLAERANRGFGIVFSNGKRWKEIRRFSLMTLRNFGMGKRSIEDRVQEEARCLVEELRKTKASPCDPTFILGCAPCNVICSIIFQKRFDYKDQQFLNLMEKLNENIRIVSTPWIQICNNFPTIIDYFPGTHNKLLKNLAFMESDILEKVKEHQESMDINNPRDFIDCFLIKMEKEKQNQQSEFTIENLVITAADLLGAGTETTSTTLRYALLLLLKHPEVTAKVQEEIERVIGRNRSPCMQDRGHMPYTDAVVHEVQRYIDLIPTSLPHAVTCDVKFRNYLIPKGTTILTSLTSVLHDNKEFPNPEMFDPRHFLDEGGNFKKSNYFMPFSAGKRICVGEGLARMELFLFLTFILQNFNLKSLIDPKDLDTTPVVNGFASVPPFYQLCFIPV
Cytochrome P450 2D6 (Homo sapiens), sequence (P10635 whole entry, looked up): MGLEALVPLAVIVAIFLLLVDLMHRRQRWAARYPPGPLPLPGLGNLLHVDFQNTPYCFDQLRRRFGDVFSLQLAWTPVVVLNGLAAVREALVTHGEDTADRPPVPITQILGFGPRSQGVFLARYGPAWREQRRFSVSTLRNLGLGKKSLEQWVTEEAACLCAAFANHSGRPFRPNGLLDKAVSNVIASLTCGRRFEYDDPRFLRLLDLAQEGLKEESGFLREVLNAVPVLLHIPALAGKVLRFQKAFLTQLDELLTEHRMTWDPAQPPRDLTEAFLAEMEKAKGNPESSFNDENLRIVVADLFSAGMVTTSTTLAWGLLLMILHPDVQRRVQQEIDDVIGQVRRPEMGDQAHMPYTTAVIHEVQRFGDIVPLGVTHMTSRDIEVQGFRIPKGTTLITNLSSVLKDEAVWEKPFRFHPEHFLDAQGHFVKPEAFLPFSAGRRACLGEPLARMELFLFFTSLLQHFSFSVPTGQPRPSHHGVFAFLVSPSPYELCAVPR
Guanine nucleotide-binding protein G(i) subunit alpha-1 (Homo sapiens), sequence (P63096 whole entry, looked up): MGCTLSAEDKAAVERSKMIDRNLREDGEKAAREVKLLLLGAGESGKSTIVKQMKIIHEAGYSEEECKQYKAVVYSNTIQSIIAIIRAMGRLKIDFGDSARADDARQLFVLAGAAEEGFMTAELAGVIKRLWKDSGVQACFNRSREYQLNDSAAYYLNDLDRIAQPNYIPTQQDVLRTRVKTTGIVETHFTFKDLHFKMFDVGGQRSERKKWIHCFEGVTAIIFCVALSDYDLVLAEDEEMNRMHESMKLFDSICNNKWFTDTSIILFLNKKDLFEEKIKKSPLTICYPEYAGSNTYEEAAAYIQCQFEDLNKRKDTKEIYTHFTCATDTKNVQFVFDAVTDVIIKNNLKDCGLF
Cytochrome P450 2C9 (Homo sapiens), sequence (P11712 whole entry, looked up): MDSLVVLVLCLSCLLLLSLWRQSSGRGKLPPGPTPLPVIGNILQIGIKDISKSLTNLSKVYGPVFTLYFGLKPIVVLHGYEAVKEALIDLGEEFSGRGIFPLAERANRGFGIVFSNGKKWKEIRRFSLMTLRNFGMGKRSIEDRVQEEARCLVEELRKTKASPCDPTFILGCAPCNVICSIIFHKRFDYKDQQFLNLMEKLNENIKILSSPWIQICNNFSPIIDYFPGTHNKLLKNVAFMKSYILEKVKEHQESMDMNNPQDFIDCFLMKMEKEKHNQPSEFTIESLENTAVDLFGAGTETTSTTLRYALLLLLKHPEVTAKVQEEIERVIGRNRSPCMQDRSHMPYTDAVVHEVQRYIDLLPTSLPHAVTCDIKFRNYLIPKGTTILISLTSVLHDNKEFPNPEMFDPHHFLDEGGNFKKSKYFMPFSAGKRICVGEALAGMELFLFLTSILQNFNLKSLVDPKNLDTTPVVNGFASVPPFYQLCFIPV
Muscarinic acetylcholine receptor M1 (Rattus norvegicus), sequence (P08482 whole entry, looked up): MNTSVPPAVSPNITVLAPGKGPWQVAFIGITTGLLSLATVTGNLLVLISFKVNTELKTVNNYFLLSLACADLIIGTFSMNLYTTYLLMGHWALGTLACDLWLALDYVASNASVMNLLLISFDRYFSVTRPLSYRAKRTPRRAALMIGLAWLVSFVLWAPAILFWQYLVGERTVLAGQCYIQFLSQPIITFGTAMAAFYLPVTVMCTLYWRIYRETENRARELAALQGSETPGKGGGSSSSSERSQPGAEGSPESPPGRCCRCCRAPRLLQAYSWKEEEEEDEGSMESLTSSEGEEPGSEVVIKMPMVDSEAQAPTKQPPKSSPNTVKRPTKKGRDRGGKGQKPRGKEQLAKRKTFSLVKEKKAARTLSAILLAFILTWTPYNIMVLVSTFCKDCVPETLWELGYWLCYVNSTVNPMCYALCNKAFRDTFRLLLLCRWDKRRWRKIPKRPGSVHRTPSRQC

O=c1[nH]cnc2[nH]ncc12
not listed: [15] | [16] | [17] | [18]
inactive: all other assays above

Cc1oncc1C(=O)Nc1ccc(C(F)(F)F)cc1
inactive: [6] | [15] | [9] | [16] | [10] | [11] | [14]

NC(N)=NC(=O)c1nc(Cl)c(N)nc1N
not listed: [7] | [9] | [10] | [13] | [15] | [17] | [18]
inactive: all other assays above

O=C1CCc2cc(OCCCCc3nnnn3C3CCCCC3)ccc2N1
inactive: [6] | [15] | [9] | [10] | [11] | [14]

CCOC(=O)N1CCC(=C2c3ccc(Cl)cc3CCc3cccnc32)CC1
inactive: [6] | [16] | [11] | [14]
active: [17] 15.8 µM

N[C@@H]1CONC1=O
inactive: [6] | [7] | [15] | [12]

Cc1ccc(N(CC2=NCCN2)c2cccc(O)c2)cc1
inactive: [6] | [11] | [12] | [14] | [18]
active: [9] 3.16 µM and 794 nM
